# Experimental data: the supplement of paper PMC9950053
# Counter-ions that a name gives are not always drawn.
# Test system: Danio rerio larvae (5 dpf)
# Assay: combined optomotor response (time in upper well half, down vs up moving lines, periods 7-14) minus DMSO control (percentage points); higher = stronger optomotor response than DMSO larvae
# Settings: 10 µM; exposure time: 3 h pre-incubation + 3 h imaging
# Protocol: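 Wild-type 5 dpf zebrafish larvae (n=48 per drug, 96-well plates, 28.5 °C) were exposed to Tocris FDA-approved library compounds at 10 µM (0.1% DMSO) for 3 h before and 3 h during imaging. Images were taken every 6 s during visual and acoustic stimuli, and larvae were tracked with Z-LaP Tracker. Each measure is the treated-group mean minus the DMSO control mean (n=844), in percentage points. This mapping covers compounds with 5-character plate codes.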
row,SMILES,combined optomotor response
1,CCc1nc(N)nc(N)c1-c1ccc(Cl)cc1 [Pyrimethamine],7.22
2,CC(C)OC(=O)C(C)(C)Oc1ccc(C(=O)c2ccc(Cl)cc2)cc1 [Fenofibrate],2.45
3,CN(C)C(=N)NC(=N)N [Metformin hydrochloride],8.63
4,COc1cc(N)c(Cl)cc1C(=O)NC1CCN(CCCOc2ccc(F)cc2)CC1OC (stereo unspecified) [Cisapride],4.72
5,CCCCCCCN(CC)CCCC(O)c1ccc(NS(C)(=O)=O)cc1 (stereo unspecified) [Ibutilide hemifumarate],5.81
6,CNS(=O)(=O)Cc1ccc2[nH]cc(CCN(C)C)c2c1 [Sumatriptan succinate],-0.931
7,CC(=O)Oc1cc2c(s1)CCN(C(C(=O)C1CC1)c1ccccc1F)C2 (stereo unspecified) [Prasugrel],6.75
8,COc1ccccc1OCC(O)CN1CCN(CC(=O)Nc2c(C)cccc2C)CC1 (stereo unspecified) [Ranolazine dihydrochloride],10.9
9,COCCc1ccc(OCC(O)CNC(C)C)cc1 (stereo unspecified) [Metoprolol tartrate],1.91
10,CN(C)CCc1c[nH]c2ccc(C[C@H]3COC(=O)N3)cc12 [Zolmitriptan],5.82
11,COc1cc2nccc(Oc3ccc(NC(=O)C4(C(=O)Nc5ccc(F)cc5)CC4)cc3)c2cc1OC,0.162
12,COc1ccccc1Oc1c(NS(=O)(=O)c2ccc(C(C)(C)C)cc2)nc(-c2ncccn2)nc1OCCO [Bosentan],1.31
13,Cc1cc2c(s1)Nc1ccccc1N=C2N1CCN(C)CC1 [Olanzapine],8.87
14,N#Cc1ccc2[nH]cc(CCCCN3CCN(c4ccc5oc(C(N)=O)cc5c4)CC3)c2c1 [Vilazodone hydrochloride],-6.69
15,OCCN1C[C@H](O)[C@@H](O)[C@H](O)[C@H]1CO [Miglitol],5.48
16,Clc1ccc2nsnc2c1NC1=NCCN1 [Tizanidine hydrochloride],1.65
17,OCc1cc(C(O)CNCCCCCCOCCCCc2ccccc2)ccc1O (stereo unspecified) [Salmeterol xinafoate],0.619
18,CNC(=O)c1cc(Oc2ccc(NC(=O)Nc3ccc(Cl)c(C(F)(F)F)c3)cc2)ccn1 [Sorafenib],-1.64

row,SMILES,combined optomotor response
1,CN[C@H]1CC[C@@H](c2ccc(Cl)c(Cl)c2)c2ccccc21 [Sertraline hydrochloride],-6.63
2,CCCc1nn(C)c2c(=O)[nH]c(-c3cc(S(=O)(=O)N4CCN(C)CC4)ccc3OCC)nc12 [Sildenafil citrate],-0.855
3,CC(=O)Nc1ccc(O)cc1 [Acetaminophen],0.558
4,N#C[C@@H]1C[C@@H]2C[C@@H]2N1C(=O)[C@@H](N)C12CC3CC(CC(O)(C3)C1)C2 [Saxagliptin hydrochloride],-2.67
5,CC[C@H]1OC(=O)[C@H](C)[C@@H](O[C@H]2C[C@@](C)(OC)[C@@H](O)[C@H](C)O2)[C@H](C)[C@@H](O[C@@H]2O[C@H](C)C[C@H](N(C)C)[C@H]2O)[C@](C)(O)C[C@@H](C)CN(C)[C@H](C)[C@@H](O)[C@]1(C)O [Azithromycin],-4.55
6,CC(C)(C(=O)O)c1ccc(C(O)CCCN2CCC(C(O)(c3ccccc3)c3ccccc3)CC2)cc1 (stereo unspecified) [Fexofenadine hydrochloride],3.85
7,COc1cc([C@@H]2c3cc4c(cc3[C@@H](O[C@@H]3O[C@@H]5CO[C@@H](C)O[C@H]5[C@H](O)[C@H]3O)[C@H]3COC(=O)[C@H]23)OCO4)cc(OC)c1O [Etoposide],4.51
8,C#CCN[C@@H]1CCc2ccccc21 [Rasagiline mesylate],6.3
9,OC(c1cc(C(F)(F)F)nc2c(C(F)(F)F)cccc12)C1CCCCN1 (stereo unspecified) [Mefloquine hydrochloride],-2.6
10,NC(=O)OCC(COC(N)=O)c1ccccc1 [Felbamate],-0.92
11,O=C1CCc2ccc(OCCCCN3CCN(c4cccc(Cl)c4Cl)CC3)cc2N1 [Aripiprazole],1.74
12,C[C@H]1O[C@H](O[C@H]2[C@H](O)[C@@H](O)[C@@H](O[C@H]3[C@H](O)[C@@H](O)C(O)O[C@@H]3CO)O[C@@H]2CO)[C@H](O)[C@@H](O)[C@@H]1N[C@H]1C=C(CO)[C@@H](O)[C@H](O)[C@H]1O (stereo partly specified) [Acarbose],3.82
13,CCCC1O[C@@H]2C[C@H]3[C@@H]4CCC5=CC(=O)C=C[C@]5(C)[C@H]4[C@@H](O)C[C@]3(C)[C@]2(C(=O)CO)O1 (stereo partly specified) [Budesonide],2.27
14,CNCc1ccc(-c2[nH]c3cc(F)cc4c3c2CCNC4=O)cc1 [Rucaparib camsylate],4.21
15,O=C(O)C[C@H](O)C[C@H](O)/C=C/c1c(C2CC2)nc2ccccc2c1-c1ccc(F)cc1 [Pitavastatin calcium],8.14
16,O=c1n(CCCN2CCN(c3cccc(Cl)c3)CC2)nc2ccccn12 [Trazodone hydrochloride],2.35
17,CC(C)COCC(CN(Cc1ccccc1)c1ccccc1)N1CCCC1 (stereo unspecified) [Bepridil hydrochloride],8.48
18,NS(=O)(=O)c1cc2c(cc1Cl)NC(C1CC3C=CC1C3)NS2(=O)=O (stereo unspecified) [Cyclothiazide],0.296
